Data published in PubChem BioAssay (NCI).
Compounds without any hit were thinned out: in the full panel of roughly 79,000, 15% have a hit. Rule as the data show it: active = growth inhibition above about 70%; inactive = the rest.

Tests used:
[1] = NCI Yeast Anticancer Drug Screen. Data for the rad50 strain (AID 155);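 also: 0% = growth of vehicle-only cultures of the same strain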; conditions: S. cerevisiae rad50 strain growth inhibition; at 50.0 µM; stronger effect = higher value
Method in brief: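 Genetically altered yeast (DNA repair pathway); compound treatment; growth inhibition vs vehicle ctrl.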

[2] = NCI Yeast Anticancer Drug Screen. Data for the mec2-1 strain (AID 157); conditions: S. cerevisiae mec2-1 strain, at 50.0 µM, stronger effect = higher value
Method in brief: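 Each compound was tested on mec2-1 yeast, a strain altered in DNA damage repair or cell cycle control. Growth inhibition is reported relative to vehicle.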

[3] = NCI Yeast Anticancer Drug Screen. Data for the sgs1 mgt1 strain (AID 161);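 also: 0% = growth of cultures given vehicle only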; conditions: S. cerevisiae sgs1 mgt1 strain, at 50.0 µM, stronger effect = higher value
Method in brief: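 Test agents were incubated with a DNA-repair-mutant yeast strain. Growth was then read and compared against vehicle-treated controls.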

[4] = NCI Yeast Anticancer Drug Screen. Data for the cln2 rad14 strain (AID 165);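 also: 0% = growth equal to vehicle treated cultures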; conditions: S. cerevisiae cln2 rad14 strain, at 50.0 µM, stronger effect = higher value
Method in brief: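 Test compounds were added to cln2 rad14 yeast cultures; inhibition of growth was then determined by comparison with vehicle treatment.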

[5] = NCI Yeast Anticancer Drug Screen. Data for the bub3 strain (AID 167); conditions: S. cerevisiae bub3 mutant strain, at 50.0 µM, stronger effect = higher value
Method in brief: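 Yeast carrying a defined mutation is treated with each compound, and growth is compared with that of vehicle-exposed cells to give inhibition.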

[6] = NCI Yeast Anticancer Drug Screen. Data for the mlh1 rad18 strain (AID 175); conditions: S. cerevisiae mlh1 rad18 strain growth inhibition; at 50.0 µM; stronger effect = higher value
Method in brief: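 Inhibition values reflect reduced growth of mutant yeast versus vehicle-treated controls following compound exposure; the mutations affect DNA damage repair.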

Measured: growth inhibition

Cc1ccc(S(=O)(=O)OC2CCCC2OS(=O)(=O)c2ccc(C)cc2)cc1 (stereo unspecified)
inactive: [1] 0.2% | [2] 14.5% | [3] -8.5% | [4] 23.4% | [5] -2.35% | [6] -9.85%

Nc1ccc(N=Nc2ccncc2)c2ccccc12
inactive: [1] 31.7% | [2] 22.5% | [3] 4.1% | [4] -15.1% | [5] 28% | [6] 19.7%

COC(=O)C1CCC(C(=O)OC)CC1 (stereo unspecified)
inactive: [1] -4.3% | [2] -22.6% | [3] -2.3% | [4] -1.15% | [5] -9% | [6] -11.1%

O=C(/C=C/c1ccc(OCCCCCCCCCCOc2ccc(/C=C/C(=O)c3ccc(Cl)cc3)cc2)cc1)c1ccc(Cl)cc1
inactive: [1] 5.3% | [2] -1.45% | [3] -15.3% | [4] 16.1% | [5] 22.5% | [6] 15.6%

CN(C)[C@@H]1C(=O)C(C(=O)NCN2CCN(C(=N)N=C(N)N)CC2)=C(O)[C@@]2(O)C(=O)C3=C(O)c4c(O)cccc4[C@@](C)(O)[C@H]3C[C@@H]12
inactive: [1] -0.05% | [2] 1.65% | [3] -3.2% | [4] 14.2% | [5] 10.7% | [6] -5%

CN1NC(=O)SC(=O)c2ccccc2C1=O
inactive: [1] -16.4% | [2] 22% | [3] 0.1% | [4] -12.1% | [5] 0.15% | [6] 0.65%

CCC12CC3(C(=O)OC)OC1C(O)CN1CCc4c(n3c3cc(OC)ccc43)C12 (stereo unspecified)
inactive: [1] 6.9% | [2] -42.1% | [3] 12.2% | [4] 5.05% | [5] -9.35% | [6] 1.5%

CCSc1n[nH]c(=O)nc1SC
inactive: [1] 4.3% | [2] -3.25% | [3] -3.9% | [4] -67% | [5] -19.5% | [6] -0.35%

Cc1cc(C(=O)/C=C(\C(=O)c2ccccc2)c2ccccc2)ccc1Cl
inactive: [1] 18.8% | [2] 10.7% | [3] 6.65% | [4] -0.55% | [5] 0.6% | [6] 11.3%

CCOc1ccc(Nc2ncnc3sc4c(c23)CCCC4)cc1
inactive: [1] 10.3% | [2] -1% | [3] -1.15% | [4] 12.7% | [5] 17.2% | [6] 8.9%

CN(N=O)c1nc2c(C(N)=O)ncn2s1
inactive: [1] 10.2% | [2] 16.4% | [3] 4.95% | [4] 2.2% | [5] 13.9% | [6] 24.1%

CC(=O)CC(=O)ON(C)C(C)=O
inactive: [1] -8.85% | [2] 19.2% | [3] -15.8% | [4] 8.45% | [5] -14.3% | [6] -11.6%

CCOC(=O)c1cnc(-n2[nH]c(C)c(CCO)c2=O)[nH]c1=O
inactive: [1] -11.2% | [2] -46.9% | [3] -33.1% | [4] -6.15% | [5] -8.9% | [6] -37%

C=CNC(=S)n1nc(-c2ccccc2NC(=O)C(F)(F)F)c(=O)n(C(=S)NC=C)c1=S
inactive: [1] 31.4% | [2] 38.5% | [3] 30.4% | [4] -0.55% | [5] -9.1% | [6] 24.9%

CCOCCOC(=O)C1CCCC1=O (stereo unspecified)
inactive: [1] -5.25% | [2] -11.3% | [3] -34.9% | [4] -10.1% | [5] -11.2% | [6] -8.45%

CC(CO)(CO)N1C(=O)C2C3c4ccccc4C(c4ccccc43)C2C1=O (stereo unspecified)
inactive: [1] -2% | [2] 1.05% | [3] 1.65% | [4] -3.15% | [5] -3.95% | [6] -28.7%

N#Cc1c(N2CCCC2)ncn(Cc2ccccc2)c1=S
inactive: [1] -10.9% | [2] -15.1% | [3] -8.4% | [4] -25.1% | [5] -5.1% | [6] -0.2%

O=C1c2ccccc2C(=O)N1CCn1nc(-c2ccccc2)cc(-c2ccccc2)c1=O
inactive: [1] 1.85% | [2] -2.35% | [3] -25.5% | [4] 7.9% | [5] 39% | [6] -8.6%

CC(=O)OCC(=O)c1ccccc1
inactive: [1] -10.8% | [2] 6.65% | [3] -3.8% | [4] -4.15% | [5] 30.5% | [6] -13.6%

O=C(CCC(=O)Nc1cccc(Cl)c1)CC(=O)c1ccc(F)cc1
inactive: [1] -11.2% | [2] -1.8% | [3] 6.3% | [4] -23.9% | [5] -0.85% | [6] -4.85%

CN(C)Cc1ccc(-c2cc3onc(-c4ccccc4)c3c(=O)n2C)cc1
inactive: [1] -22.9% | [2] -13.1% | [3] -29.5% | [4] -8.4% | [5] -28% | [6] 2.5%

Oc1ccc(-c2csc(NNC3=NC/C(=C/c4ccc5c(c4)OCO5)S3)n2)cc1O
inactive: [1] 30.9% | [2] -16.9% | [3] 40.4% | [4] -11.4% | [5] 21.1% | [6] 40.8%

O=c1[nH]cnc2ccccc12
inactive: [1] 39% | [2] -1.55% | [3] 0.2% | [4] -7.3% | [5] 16.6% | [6] 14.7%

C/C(=N\N=C(N)N)c1ccc(NC(=S)Nc2ccccc2)cc1
inactive: [1] 5.4% | [2] 3.85% | [3] 26.2% | [4] -19.9% | [5] 3.5% | [6] 9.5%

CC(C)(C)OC(=O)NC(C)(C)C(=O)NCCC(=O)O
inactive: [1] 0% | [2] -70% | [3] -1.8% | [4] 3.35% | [5] -15.2% | [6] -13.5%

Cc1ccc(S(=O)(=O)OC(c2ccc(Cl)cc2)C(F)(F)F)cc1 (stereo unspecified)
inactive: [1] 7.55% | [2] -22.6% | [3] -0.55% | [4] 21.9% | [5] 3.45% | [6] 17.8%

CCC(=O)Oc1ccc(C(=O)O)cc1
inactive: [1] 6.2% | [2] -10% | [3] -12.1% | [4] -39.5% | [5] -26.5% | [6] 1.45%

CC1=COC(=O)c2ccccc2N1
inactive: [1] 15.3% | [2] 1.65% | [3] -7.1% | [4] 14.6% | [5] 6.05% | [6] 6%

CN=CN(C)c1c2ccccc2nc2ccccc12
inactive: [1] 5.6% | [2] -11.3% | [3] -5.05% | [4] 10.7% | [5] 9.75% | [6] -1.25%

CCOc1nc(=O)n(CC(=O)c2ccc(Cl)s2)cc1F
inactive: [1] 4.55% | [2] 17.4% | [3] -0.8% | [4] -7.8% | [5] 21.6% | [6] 19.6%

O=c1[nH]nc(-c2ccccc2)n1/N=C/c1c(O)ccc2ccccc12
inactive: [1] 8.15% | [2] 17.9% | [3] 9.15% | [4] 13.3% | [5] 15.4% | [6] 24.6%

COc1ccc(C=O)c(Br)c1O
inactive: [1] -0.65% | [2] -6.85% | [3] -14.2% | [4] 22.4% | [5] -12.3% | [6] -16.9%

CC(=O)Oc1ccc(C(C)C)cc1
inactive: [1] -9.55% | [2] -30.9% | [3] -25.3% | [4] -13.6% | [5] -11.2% | [6] -1.6%

Cc1cccc(NC(=O)c2ccc(Cl)cc2Cl)n1 (tested in a mixture with another compound)
inactive: [1] -2.95% | [2] -7.05% | [3] 3.45% | [4] -25.6% | [5] 4.05% | [6] 20.9%

O=C1CCCC1CN1CCCCC1 (stereo unspecified)
inactive: [1] 3.25% | [2] -31.8% | [3] -13.7% | [4] 8.5% | [5] 22.1% | [6] -7.25%

N#Cc1sc2c(c1OC(=O)c1ccccc1)c(=O)n(-c1ccccc1)c(=S)n2-c1ccccc1
inactive: [1] -2.65% | [2] 10.8% | [3] 3.45% | [4] -12.4% | [5] -5.95% | [6] 18%

NNC(=O)/C(=C/c1cccc([N+](=O)[O-])c1)NC(=O)c1ccccc1
inactive: [1] -41.4% | [2] -25.4% | [3] -15.9% | [4] 7.5% | [5] -16.4% | [6] -24.1%

COc1nc2ccccc2c(=O)[nH]1
inactive: [1] -6.7% | [2] -5.2% | [3] -6.05% | [4] 0.1% | [5] 2% | [6] 6.5%

N=C(N=C(C(Cl)(Cl)Cl)C(Cl)(Cl)Cl)N=C(C(Cl)(Cl)Cl)C(Cl)(Cl)Cl
inactive: [1] 8.75% | [2] 15.3% | [3] 11.1% | [4] -8.55% | [5] -24.2% | [6] 19.6%

C[CH2][Sn]([CH2]C)([O]C(=O)c1ccc(F)cc1)[O][Sn]([CH2]C)([CH2]C)[O]C(=O)c1ccc(F)cc1
inactive: [1] -7.3% | [2] -2.8% | [3] -16.4% | [4] 23.6% | [5] 12.6% | [6] -9.05%

CCOC(=O)C(=O)NC12CC3CC(CC(C3)C1)C2
inactive: [1] -16.9% | [2] -17.6% | [3] 1.5% | [4] -4.45% | [5] 24.8% | [6] -8.3%
